# ADAM10 inh: inhibits human ADAM10; inhibition, % at 7 µM; recombinant ADAM10, EDANS/DABCYL FRET peptide cleavage, 3 h; AID 720582; hit rate 0.62% among 370,000;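 active = inhibition above a per-campaign cutoff equal to the mean of compounds falling between control-based bounds plus 3 SD, cut at about 20% in these data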;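 also: 0% = DMSO wells while the 100% control is not disclosed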
# ADAM17 inh: inhibitors of human ADAM17. inhibition, % at 6.95 µM. hit rate 0.83% among 370,000. recombinant ADAM17, EDANS/DABCYL FRET peptide cleavage. P78536;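 active = inhibition above the mean of compounds lying between control limits plus 3 SD, set per campaign, cut at about 8.5% in these data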;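 also: 0% = DMSO-only wells as the low control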
# PLCg1 inh: blocks human PLC-gamma1 enzyme activity. purified PLC-gamma1, fluorogenic substrate, fluorescence. P19174. inhibition, % at 12.2 µM. hit rate 0.84% among 370,000; in the data active = inhibition above about 9.5%
# proKLK7 act: proKLK7 (human) activation, primary screen | purified proKLK7, EDANS-DABCYL substrate fluorescence; 100% is mature enzyme control, 0% vehicle | activation, % at 7 µM | hit rate 0.9% among 370,000 | AID 652039;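 active = activation above the mean of all tested compounds plus 3 SD, computed per campaign excluding outliers beyond control limits, cut at about 13% in these data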
# Target sequence (P49862 whole entry, looked up): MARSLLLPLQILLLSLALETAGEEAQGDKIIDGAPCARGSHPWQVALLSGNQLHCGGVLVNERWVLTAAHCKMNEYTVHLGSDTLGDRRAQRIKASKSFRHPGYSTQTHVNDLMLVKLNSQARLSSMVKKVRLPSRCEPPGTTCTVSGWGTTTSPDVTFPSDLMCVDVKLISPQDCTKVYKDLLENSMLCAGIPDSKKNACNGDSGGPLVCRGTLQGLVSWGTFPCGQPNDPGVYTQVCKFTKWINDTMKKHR
# PLCb3 inh: inhibitors of human phospholipase C beta3; Purified PLC-beta3, fluorogenic substrate, fluorescence; inhibition, % at 12.2 µM; hit rate 0.18% among 370,000; AID 720704; in the data active = inhibition above about 11%;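 also: 0% = median of compound wells on plate and 100% = full blocker control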
# KLK7 act conf: confirmation of human kallikrein-7 zymogen activators | shares compounds with proKLK7 act | purified proKLK7, EDANS-DABCYL substrate fluorescence; scaled: vehicle 0, mature enzyme 100 | activation, % at 7 µM | hit rate 68% among 3,200;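 active = activation, as change over the incubation, above the mean of all tested compounds plus 3 SD, cut at about 13% in these data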
# EDANS interfere: counter-screen for kallikrein-7 activators: EDANS-DABCYL optical interference; shares compounds with proKLK7 act; EDANS-DABCYL substrate fluorescence interference, no enzyme, 4 h; solvent 0%, active enzyme control 100%; activation, % at 7 µM; hit rate 80% among 3,200; AID 686952;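 active = activation above the all-compound mean plus 3 SD, ignoring values outside control-based bounds, cut at about 4.8% in these data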;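 also: value is the 4 h activation minus the activation read at time zero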
# K7 EDANS ctr: optically interferes with EDANS-DABCYL fluorescence, kallikrein-7 activator counter-screen | EDANS-DABCYL peptide fluorescence interference, no enzyme | AID 720493 | hit rate 20% among 250 | EC50, µM | shares compounds with proKLK7 act;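 active = compounds that raise the fluorescence signal in this interference counterscreen, with EC50 at or below 10 µM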;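 also: intact quenched peptide substrate alone read at 355 nm excitation and 520 nm emission; signal is fluorescence gain from T0 to T4 after four hours at room temperature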
# * = called active by the depositor; i = inactive; x = not tested or not shown. An excerpt weighted towards active compounds, which were near 2.9% of everything screened.
SMILES,ADAM10 inh,ADAM17 inh,PLCg1 inh,proKLK7 act,PLCb3 inh,KLK7 act conf,EDANS interfere,others
O=C(Cc1ccc([N+](=O)[O-])cc1)NCc1cccnc1,-4,-2,-3,0,-6,x,x,
O=C(Cc1ccc(NC(=O)C2CCCN(C(=O)C3CCC3)C2)cc1)Nc1ccc(C(=O)N2CCOCC2)cc1 (stereo not drawn),-4,0,-2,-1,2,x,x,
Cn1cnc2ncnc(Oc3ccc(Br)cc3)c21,-1,0,2,-1,2,x,x,
CC(=O)Nc1ccc(S(=O)(=O)Nc2cccc(-c3cn4cccnc4n3)c2)cc1,i,-286,-238,43*,-265,7,7.8*,
O=C(c1ccco1)N1CCN(C(=O)c2cnn3c(C(F)(F)F)cc(-c4cccs4)nc23)CC1,-349,-118,i,25*,i,-4,1,
O=C(CCc1ccccc1)N[C@H]1[C@@H](OC(=O)c2ccco2)CCC[C@]12C(=O)N(Cc1ccccc1)c1ccccc12,5,4,2,0,3,x,x,
O=C(Nc1cccc(-c2nc3ccccc3[nH]2)c1)c1cccc(NC(=O)c2ccco2)c1,-235,-102,-34,34*,-31,1,2,
Nc1c(C(=O)NCCN2CCOCC2)c2nc3ccccc3nc2n1-c1cccc(F)c1,i,i,i,30*,i,-71,-73,
CCOC(=O)N1CCN(C(=O)COC(=O)c2ccccc2NCCO)CC1,i,i,i,25*,i,28*,38*,
O=C(Cc1c[nH]c2ccccc12)Nc1ccc(Nc2cccnc2)c(-c2ccc(-c3ccccc3)cc2F)c1,-137,-65,-83,-2,-118,x,x,
COc1ccc(-c2c(C)c3ccc(O)cc3oc2=O)cc1OC,i,i,i,36*,i,69*,74*,
CCCN1CCN(C(=O)c2cc3c(s2)-c2ccccc2OC3)CC1,i,i,i,66*,i,-94,84*,
CC(=O)Nc1cc(-c2ccccc2N(C)C)cn2c(-c3ccc(S(C)(=O)=O)cc3)cnc12,-122,-29,-322,13*,-461,10,11*,
NC(=O)c1ccccc1NC(=O)c1ccc2ccccc2c1,5,-1,-5,15*,-10,-3,-3,
O=C(CNS(=O)(=O)c1cccc2ccccc12)N1CCN(c2ncccn2)CC1,0,-6,2,0,-2,x,x,
COc1ccc(C(=O)C(=O)N2CCN(C(=O)c3cc(C(F)(F)F)cc(C(F)(F)F)c3)CC2)cc1OC,-1,-1,0,0,0,x,x,
CCN(CC)CCNC(=O)c1cc2c(-c3cccc(OC)c3)nn(C)c2s1,-306,-105,-250,24*,-375,6,6.9*,
COCCCNC(=O)c1c(N)n(-c2cccc(S(N)(=O)=O)c2)c2nc3ccccc3nc12,i,i,i,20*,i,-20,-66,
CCO[C@@H]1OC(C(=O)Nc2ccccc2)=C[C@H](c2ccc(C(F)(F)F)cc2)[C@H]1CCCO,18,6,3,0,7,x,x,
O=C(CNC(=S)N(Cc1ccccc1)Cc1ccccc1F)NCc1ccc(Cl)cc1,17,5,2,0,-8,x,x,
CC(C)Sc1nnc(Cn2c(=O)sc3ccccc32)n1-c1ccccc1,-3,-2,2,1,3,x,x,
CCC(C(=O)OCC(=O)C1(O)CCC2C3CCC4=CC(=O)CCC4(C)C3C(O)CC21C)C(C)C (stereo not drawn),-8,0,2,0,3,x,x,
CS(=O)(=O)NN1C(=O)c2ccccc2NC1c1ccccc1 (stereo not drawn),i,-219,-463,79*,i,10,15*,
O=C(CSc1nnc(COc2ccccc2)n1-c1ccccc1)Nc1ccc2c(c1)OCCO2,9,1,0,0,0,x,x,
CNc1cncc(-c2cc(OC)c(OC)c(OC)c2)n1,i,i,-450,25*,i,16*,22*,
SMILES,ADAM10 inh,ADAM17 inh,PLCg1 inh,proKLK7 act,PLCb3 inh,KLK7 act conf,EDANS interfere,others
CCn1c(SCC(=O)NN=Cc2cccc(OCc3ccccc3)c2)nnc1-c1ccc(OC)c(OC)c1,11,4,5,0,2,x,x,
COc1ccc2c(=O)c(-c3ccccc3C)c(C)oc2c1,4,-3,-2,0,3,x,x,
CCOc1ccc(-c2cc(C(=O)N3CCN(C)CC3)c3ccccc3n2)cc1,i,i,i,31*,i,49*,33*,K7 EDANS ctr=>70
CCCN1CCCCC(NC(=O)c2ccccc2C)C1=O (stereo not drawn),-2,-3,-1,0,0,x,x,
COc1ccc(Oc2c(C)oc3cc(OC(=O)N4CCOCC4)ccc3c2=O)cc1,-4,-3,1,0,-2,x,x,
CCN(CC)CCn1c2ccccc2c2cnc(N)c(C#N)c21,-427,-121,-119,18*,-174,7,3,
OC(c1ccccc1)c1ncc(-c2ccc(C(F)(F)F)cc2)[nH]1 (stereo not drawn),5,2,1,0,1,x,x,
O=C(O)c1ccccc1C(=O)OCC1CCC(=NO)CC1 (stereo not drawn),-4,-3,-2,0,2,x,x,
CCOc1ccc(/C=C/C(=O)Nc2ccc(C(N)=O)cc2)cc1OC,-57,-19,-48,42*,-34,85*,94*,
COc1ccc(OC)c(CN2C(=O)c3ccnn3CC2(C)c2nnnn2C2CCCC2)c1 (stereo not drawn),3,2,1,0,3,x,x,
O=C(c1cc2c(s1)-c1ccccc1OC2)N1CCCC1,i,i,i,74*,i,62*,69*,
O=C1CC(N2CCCN(Cc3ccccc3)CC2)=NC(=O)N1c1ccc(Br)cc1,-28,-11,-5,-1,-5,x,x,
COc1cc2cc(C(N)=O)c(N)nc2cc1OC,i,i,i,73*,i,65*,69*,
CCCC(=O)Nc1cccc(-c2cn3cccnc3n2)c1,i,i,i,30*,i,42*,45*,
CC1CCN(C(=O)C2CCCN(C(=O)c3ccc4c(c3)NC(=O)CS4)C2)CC1 (stereo not drawn),-1,-1,2,1,2,x,x,
CCOc1ccc(-c2cnc3cccnn23)cc1,-181,-40,i,11,i,x,x,
COCCCn1c(C(=O)N2CC(C)OC(C)C2)cc2c(=O)n3ccccc3nc21 (stereo not drawn),i,i,i,83*,i,70*,71*,
NS(=O)(=O)c1ccc(NC(=S)NC2CCCCCC2)cc1,12,4,5,0,8,x,x,
CCCCCn1c(=NC(=O)c2ccco2)c(C(=O)OCC)cc2c(=O)n3ccccc3nc21,i,i,-257,24*,-349,33*,38*,

# Bioassay records: PubChem, The Scripps Research Institute Molecular Screening Center
